Reference: PubChem BioAssay (NCATS)
Results filed as inconclusive are left out. A call without a number means that no potency is given here. Active and inactive are the calls of the source. Calls come from the whole dose curve; as a rule, active = well fitted curve in the direction sought with a large enough effect; inconclusive = small, poorly fitted or top-dose-only effect, or another doubt; inactive = no such curve, though single readings can be large; an effect the other way counts as inactive or inconclusive.

Key:
[1] = molecular target: Voltage-gated inwardly rectifying potassium channel KCNH2 (Homo sapiens) (UniProt Q12809); assay: qHTS Assay for Small Molecule Inhibitors of the Human hERG Channel Activity (AID 588834); conditions: U2OS BacMam hERG, FluxOR thallium flux fluorescence; series mostly up to 46.1 µM;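 note: lower thallium flux fluorescence means stronger hERG block; nearly all actives have a fitted effect of over 50% in size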; note: potency is the fitted concentration of half-maximal effect
Chain of Voltage-gated inwardly rectifying potassium channel KCNH2 (Homo sapiens) (Q12809 whole entry, looked up): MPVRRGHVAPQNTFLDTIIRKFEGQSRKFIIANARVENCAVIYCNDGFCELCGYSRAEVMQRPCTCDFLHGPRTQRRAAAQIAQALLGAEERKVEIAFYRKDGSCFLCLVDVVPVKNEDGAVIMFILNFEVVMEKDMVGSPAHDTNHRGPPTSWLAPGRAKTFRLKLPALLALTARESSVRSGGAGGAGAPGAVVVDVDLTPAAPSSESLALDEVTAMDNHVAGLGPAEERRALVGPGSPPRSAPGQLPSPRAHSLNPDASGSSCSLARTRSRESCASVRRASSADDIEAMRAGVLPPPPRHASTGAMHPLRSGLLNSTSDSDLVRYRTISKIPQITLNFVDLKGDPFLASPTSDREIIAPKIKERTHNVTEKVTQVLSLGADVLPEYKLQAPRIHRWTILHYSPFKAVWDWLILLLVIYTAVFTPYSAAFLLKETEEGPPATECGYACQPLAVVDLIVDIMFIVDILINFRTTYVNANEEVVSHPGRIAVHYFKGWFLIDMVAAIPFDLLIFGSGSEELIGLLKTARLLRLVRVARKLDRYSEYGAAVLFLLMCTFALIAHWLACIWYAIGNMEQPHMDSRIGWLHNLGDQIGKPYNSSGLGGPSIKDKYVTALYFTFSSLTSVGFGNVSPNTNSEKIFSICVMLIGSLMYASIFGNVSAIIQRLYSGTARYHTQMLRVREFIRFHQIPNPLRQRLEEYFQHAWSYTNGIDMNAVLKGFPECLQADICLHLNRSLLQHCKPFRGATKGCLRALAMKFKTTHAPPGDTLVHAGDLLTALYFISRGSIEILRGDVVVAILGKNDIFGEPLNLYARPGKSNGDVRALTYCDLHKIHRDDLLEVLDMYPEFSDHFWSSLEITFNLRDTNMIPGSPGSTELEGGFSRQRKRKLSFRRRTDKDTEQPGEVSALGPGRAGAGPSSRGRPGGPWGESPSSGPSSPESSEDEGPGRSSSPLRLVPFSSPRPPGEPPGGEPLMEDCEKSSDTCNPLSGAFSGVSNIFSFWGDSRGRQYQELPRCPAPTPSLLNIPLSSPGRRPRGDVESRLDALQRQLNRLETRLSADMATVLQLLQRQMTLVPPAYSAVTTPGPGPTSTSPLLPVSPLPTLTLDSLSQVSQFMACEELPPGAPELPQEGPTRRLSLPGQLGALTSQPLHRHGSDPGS
Procedure, shortened: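 Homogeneous FluxOR thallium flux assay using hERG-expressing U2OS cells (BacMam). Compound treatment about 10 minutes preceded stimulation; reduced fluorescence taken as channel block.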

[2] = molecular target: Luciferin 4-monooxygenase (Photinus pyralis) (UniProt P08659); assay: Biochemical firefly luciferase enzyme assay for NPC (AID 624030); note: nearly all actives have a fitted effect of over 70% in size; note: potency is the fitted concentration of half-maximal effect; conditions: purified P. pyralis luciferase, luminescence, 5 min; series mostly up to 58.6 µM
Chain of Luciferin 4-monooxygenase (Photinus pyralis) (P08659 whole entry, looked up): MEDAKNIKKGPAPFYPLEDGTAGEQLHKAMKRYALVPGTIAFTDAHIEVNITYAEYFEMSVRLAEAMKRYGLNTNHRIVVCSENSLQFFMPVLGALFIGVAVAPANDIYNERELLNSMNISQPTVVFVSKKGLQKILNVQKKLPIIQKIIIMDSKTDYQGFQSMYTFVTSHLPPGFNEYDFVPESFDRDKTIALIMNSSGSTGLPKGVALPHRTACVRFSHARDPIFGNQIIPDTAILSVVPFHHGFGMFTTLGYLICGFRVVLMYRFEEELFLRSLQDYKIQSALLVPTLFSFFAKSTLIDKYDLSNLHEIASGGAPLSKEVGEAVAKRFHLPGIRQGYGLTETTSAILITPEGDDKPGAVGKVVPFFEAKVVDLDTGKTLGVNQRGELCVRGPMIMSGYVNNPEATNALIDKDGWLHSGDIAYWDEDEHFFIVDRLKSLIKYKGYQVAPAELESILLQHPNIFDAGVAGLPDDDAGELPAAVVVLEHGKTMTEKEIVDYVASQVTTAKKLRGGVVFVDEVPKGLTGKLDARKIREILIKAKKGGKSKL
Procedure, shortened: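 Purified P. pyralis luciferase at 10 nM in 50 mM Tris Acetate (final), luminescence read within 5 minutes of enzyme addition to compounds. Activity normalised to PTC124 versus DMSO; concentration-response curves classed by r2, magnitude and activity.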

[3] = S16 Schwann cell viability assay (CellTiter-Glo assay) (AID 624031); conditions: S16 rat Schwann cells viability, 24 h; series mostly up to 57.5 µM;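 note: cellular ATP luminescence as a viability measure; nearly all actives have a fitted effect of over 70% in size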
Procedure, shortened: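 Untransfected S16 rat Schwann cells; compound 24 h, 37 °C/5% CO2; CellTiter-Glo ATP luminescence. % activity vs no-cell wells and DMSO controls (0%); concentration-effect curves classed by r2, response magnitude, activity.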

[4] = S16 Schwann cell PMP22 intronic element firefly luciferase assay (AID 624032); conditions: S16 rat Schwann cells, PMP22 element FLuc, 24 h; series mostly up to 57.5 µM; note: nearly all actives have a fitted effect of over 30% in size; note: potency is the fitted concentration of half-maximal effect
Procedure, shortened: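 Rat S16 Schwann cells stably carrying firefly luciferase driven by a PMP22 intronic element, in 10% FBS, treated 24 h at 37 C. ONE-Glo luminescence normalized to PTC124 control and DMSO (0%); curves classed by r2, magnitude and activity.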

Structure (SMILES): CC[C@@H]1C(=O)OC[C@@H]1Cc1cncn1C
- Potency [1]: inactive

Structure (SMILES): CS(=N)(=O)CC[C@H](N)C(=O)O (some centres undefined)
- Potency [1]: inactive

Structure (SMILES): O=[N+]([O-])c1ccc([As](=O)(O)O)cc1
- Potency [1]: inactive
- Potency [2]: inactive
- Potency [3]: inactive
- Potency [4]: inactive

Structure (SMILES): CC(=O)OCC1=C(C(=O)O)N2C(=O)[C@@H](N)[C@@H]2SC1
- Potency [2]: inactive
- Potency [3]: inactive

Structure (SMILES): CC(C)(C)NC[C@H](O)c1ccc(O)cc1Cl
- Potency [2]: inactive

Structure (SMILES): CN[C@@H]1C[C@@H](c2ccc(Cl)c(Cl)c2)c2ccccc21
- Potency [1]: 12.6 µM (active)
- Potency [2]: inactive

Structure (SMILES): C[C@]12CCC(=O)C(O)=C1CC[C@@H]1[C@H]3CCC(=O)[C@@]3(C)CC[C@@H]12
- Potency [1]: inactive
- Potency [2]: inactive

Structure (SMILES): C[C@]12CC[C@@H]3[C@@H](CCC4=CC(=O)CC[C@@H]43)[C@@H]1CC[C@@H]2OC(=O)CCc1ccccc1
- Potency [2]: inactive

Structure (SMILES): S=C(SSC(=S)N1CCCCC1)N1CCCCC1
- Potency [2]: 8.09 µM (active)

Structure (SMILES): NC1=NC(=O)N2CC12 (centres undefined)
- Potency [1]: inactive
- Potency [2]: inactive
- Potency [3]: inactive
- Potency [4]: inactive

Structure (SMILES): COc1ccc2c(c[n+](C)c3c4cc5c(cc4ccc23)OCO5)c1OC
- Potency [1]: inactive

Structure (SMILES): CCCN1CCC[C@H](c2cccc(O)c2)C1
- Potency [1]: inactive
- Potency [2]: inactive
- Potency [3]: inactive
- Potency [4]: inactive

Structure (SMILES): NCc1cc(=O)[nH]o1
- Potency [1]: inactive

Structure (SMILES): NC1CCc2cc(O)c(O)cc2C1 (centres undefined)
- Potency [1]: inactive

Structure (SMILES): COc1cc([C@@H]2c3cc4c(cc3[C@@H](O)C3COC(=O)C32)OCO4)cc(OC)c1O (some centres undefined)
- Potency [2]: inactive

Structure (SMILES): C[C@@H]1[C@H](O)[C@@H](C)C=CC=CCCC=CC=CC=CC=C[C@H](O[C@H]2O[C@@H](C)[C@H](O)[C@@H](N)[C@@H]2O)CC2O[C@](O)(C[C@@H](O)[C@H](O)CC[C@@H](O)C[C@@H](O)C[C@@H](O)CC(=O)O[C@H]1C)C[C@H](O)[C@H]2C(=O)O
- Potency [2]: inactive

Structure (SMILES): O=C(Nc1ccc(Oc2ccc(Cl)cc2)c(Cl)c1)c1cc(I)cc(I)c1O
- Potency [4]: 10.2 µM (active)

Structure (SMILES): C#CC1(O)CCC2C3CCC4=CC(=O)CCC4(C)C3CCC21C (centres undefined)
- Potency [2]: inactive
- Potency [3]: inactive
- Potency [4]: inactive

Structure (SMILES): CC(O)CN1CCN(CC(=O)[O-])CCN(CC(=O)[O-])CCN(CC(=O)[O-])CC1.[Gd+3] (centres undefined)
- Potency [2]: inactive

Structure (SMILES): C=CCN1CC[C@]23CCCCC2[C@H]1Cc1ccc(O)cc13 (some centres undefined)
- Potency [2]: inactive
- Potency [3]: inactive
- Potency [4]: inactive

Structure (SMILES): CN1C2CCC1CC(OC(=O)c1cc(Cl)cc(Cl)c1)C2 (centres undefined)
- Potency [1]: 3.55 µM (active)
- Potency [2]: inactive

Structure (SMILES): COC(=O)c1cncn1C(C)c1ccccc1 (centres undefined)
- Potency [1]: inactive
- Potency [2]: inactive
- Potency [3]: inactive
- Potency [4]: inactive

Structure (SMILES): CCCN(CCC)C1CCc2ccc(O)cc2C1 (centres undefined)
- Potency [1]: 2.24 µM (active)

Structure (SMILES): NC(N)=NOCCC(N)C(=O)O (centres undefined)
- Potency [1]: inactive

Structure (SMILES): CC(C)NCC(O)c1ccc([N+](=O)[O-])cc1 (centres undefined)
- Potency [2]: inactive

Structure (SMILES): C[C@@H]1O[C@H](C[N+](C)(C)C)C[C@H]1O
- Potency [1]: inactive

Structure (SMILES): C[N+](C)(C)CC(=O)O
- Potency [1]: inactive
- Potency [2]: inactive

Structure (SMILES): Cc1nc(-c2ccc(-c3ccc(C(=O)N4CCc5cc6c(cc54)C4(CCN(C)CC4)CO6)cc3)c(C)c2)no1
- Potency [1]: 7.94 µM (active)

Structure (SMILES): C[C@]12N[C@H](Cc3ccccc31)c1ccccc12
- Potency [1]: inactive
- Potency [2]: inactive

Structure (SMILES): c1ccc(C2(c3ccccc3)CC2C2=NCCN2)cc1 (centres undefined)
- Potency [2]: inactive
- Potency [3]: inactive
- Potency [4]: inactive
